Test results reported in PubChem BioAssay (NCATS).
Values joined by “and” are separate entries in the source; they are usually repeats but may differ in a detail not shown here. Equal entries are not always repeated. Inconclusive results are not listed. A call without a number means that no potency is given here. The source holds several records for some structures; these can differ, active in one and inactive in another. Active and inactive are the calls of the source. The call rests on the fitted dose curve; in most records, active means well fitted curve in the direction sought with a large enough effect; inconclusive means small, poorly fitted or top-dose-only effect, or another doubt; inactive means no such curve, though single readings can be large; an effect the other way counts as inactive or inconclusive.

Experiment: qHTS Screen of the MIPE 4.0 Collection Against Ewings Sarcoma (TC32) (AID 1259256); further: nearly all actives have a fitted effect of over 45% in size; further: potency means the concentration at half of the fitted maximal effect
Conditions: TC32 Ewing sarcoma viability, CellTiter-Glo, 48 h; series mostly up to 45.8 µM
Procedure, shortened: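 Here, cells in 5% FBS RPMI were exposed for two days (48 h) to compound dilutions added four hours after plating. ATP-based CellTiter-Glo luminescence measured viability, normalized to vehicle and no-cell blanks.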

Row | Structure (SMILES) | Potency
1 | NCCc1cnc[nH]1 | inactive
2 | NC(=O)OCC(COC(N)=O)c1ccccc1 | 5.9 µM (active)
3 | O=C1N(c2ccccc2)c2ccccc2C1(Cc1ccncc1)Cc1ccncc1 | inactive
4 | CN1CCC(=C2c3ccccc3CC(=O)c3sccc32)CC1 | 16.6 µM (active)
5 | CC(C(=O)O)c1cccc(C(=O)c2ccccc2)c1 (stereo not drawn) | 14.8 µM (active)
6 | CCc1cccc2c3c([nH]c12)C(CC)(CC(=O)O)OCC3 (stereo not drawn) | inactive
7 | Cn1cnc2c1c(=O)[nH]c(=O)n2C | 23.5 µM (active)
8 | CC(C)NCC(O)COc1ccc(CCOCC2CC2)cc1 (stereo not drawn) | inactive
9 | Cn1c(=O)c2c(ncn2C)n(C)c1=O | inactive

Experiment: qHTS assay to identify small molecule inhibitors of chordoma cells - UCH-1 (AID 1259355); further: nearly all actives have a fitted effect of over 55% in size
Conditions: UCH-1 chordoma viability, CellTiter-Glo, 48 h, combination, with auranofin plus four topoisomerase inhibitors; series mostly up to 46.1 µM
Procedure, shortened: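 Luminescent ATP read-out (CellTiter-Glo, 30min at room temperature) measured viability of UCH-1 cells exposed for 48hr to test drugs at 15 concentrations, co-dosed with a five-agent combination of auranofin, camptothecin, doxorubicin, rubitecan and topotecan.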

Row | Structure (SMILES) | Potency
10 | COc1cc2nc(N3CCN(C(=O)C4COc5ccccc5O4)CC3)nc(N)c2cc1OC (stereo not drawn) | inactive
11 | NCCc1cnc[nH]1 | inactive
12 | CC(C)(Oc1ccc(C2CC2(Cl)Cl)cc1)C(=O)O (stereo not drawn) | inactive
13 | CCC1(C)CC(=O)NC1=O (stereo not drawn) | inactive
14 | NC(=O)OCC(COC(N)=O)c1ccccc1 | inactive
15 | O=C1N(c2ccccc2)c2ccccc2C1(Cc1ccncc1)Cc1ccncc1 | inactive
16 | NC(=O)NO | inactive
17 | CN1CCC(=C2c3ccccc3CC(=O)c3sccc32)CC1 | inactive
18 | CN(C)c1nc(N(C)C)nc(N(C)C)n1 | inactive
19 | CC(C(=O)O)c1cccc(C(=O)c2ccccc2)c1 (stereo not drawn) | inactive
20 | CN1CCN2c3ccccc3Cc3ccccc3C2C1 (stereo not drawn) | inactive
21 | CCOC(=O)C(C)(C)Oc1ccc(Cl)cc1 | inactive
22 | O=c1[nH]cc(F)c(=O)[nH]1 | inactive
23 | CCc1cccc2c3c([nH]c12)C(CC)(CC(=O)O)OCC3 (stereo not drawn) | inactive
24 | Cn1cnc2c1c(=O)[nH]c(=O)n2C | inactive
25 | Nc1nc2c(ncn2COC(CO)CO)c(=O)[nH]1 | inactive
26 | O=C(c1ccc(OCCN2CCCCC2)cc1)c1c(-c2ccc(O)cc2)sc2cc(O)ccc12 | inactive
27 | CCOC(=O)c1ncn2c1CN(C)C(=O)c1cc(F)ccc1-2 | inactive
28 | CC(C)NCC(O)COc1ccc(CCOCC2CC2)cc1 (stereo not drawn) | inactive
29 | O=C(c1ccc(F)cc1)C1CCN(CCn2c(=O)[nH]c3ccccc3c2=O)CC1 | inactive
30 | O=c1c(-c2ccc(O)cc2)coc2cc(O)cc(O)c12 | inactive
31 | Cn1ccc2cc3c(cc21)CCN3C(=O)Nc1cccnc1 | inactive

Experiment: qHTS assay to identify small molecule inhibitors of chordoma cells - UCH-2 (AID 1259356)
Conditions: UCH-2 chordoma viability, CellTiter-Glo ATP luminescence, 48 h; series mostly up to 46.1 µM

Row | Structure (SMILES) | outcome
32 | COc1cc2nc(N3CCN(C(=O)C4COc5ccccc5O4)CC3)nc(N)c2cc1OC (stereo not drawn) | inactive
33 | NCCc1cnc[nH]1 | inactive
34 | CC(C)(Oc1ccc(C2CC2(Cl)Cl)cc1)C(=O)O (stereo not drawn) | inactive
35 | CCC1(C)CC(=O)NC1=O (stereo not drawn) | inactive
36 | NC(=O)OCC(COC(N)=O)c1ccccc1 | inactive
37 | O=C1N(c2ccccc2)c2ccccc2C1(Cc1ccncc1)Cc1ccncc1 | inactive
38 | NC(=O)NO | inactive
39 | CN1CCN(C2=Nc3cc(Cl)ccc3Nc3ccccc32)CC1 | inactive
40 | CN1CCC(=C2c3ccccc3CC(=O)c3sccc32)CC1 | inactive
41 | CN(C)c1nc(N(C)C)nc(N(C)C)n1 | inactive
42 | CC(C(=O)O)c1cccc(C(=O)c2ccccc2)c1 (stereo not drawn) | inactive
43 | CN1CCN2c3ccccc3Cc3ccccc3C2C1 (stereo not drawn) | inactive
44 | CN1CCC(=C2c3ccccc3C=Cc3ccccc32)CC1 | inactive
45 | Clc1ccc2c(c1)C(N1CCNCC1)=Nc1ccccc1O2 | inactive
46 | CCOC(=O)C(C)(C)Oc1ccc(Cl)cc1 | inactive
47 | O=c1[nH]cc(F)c(=O)[nH]1 | inactive
48 | CCc1cccc2c3c([nH]c12)C(CC)(CC(=O)O)OCC3 (stereo not drawn) | inactive
49 | Cn1cnc2c1c(=O)[nH]c(=O)n2C | inactive
50 | Nc1nc2c(ncn2COC(CO)CO)c(=O)[nH]1 | inactive
51 | O=C(c1ccc(OCCN2CCCCC2)cc1)c1c(-c2ccc(O)cc2)sc2cc(O)ccc12 | inactive
52 | CCOC(=O)c1ncn2c1CN(C)C(=O)c1cc(F)ccc1-2 | inactive
53 | CC(C)NCC(O)COc1ccc(CCOCC2CC2)cc1 (stereo not drawn) | inactive
54 | Cn1c(=O)c2c(ncn2C)n(C)c1=O | inactive
55 | O=C(c1ccc(F)cc1)C1CCN(CCn2c(=O)[nH]c3ccccc3c2=O)CC1 | inactive
56 | Cn1ccc2cc3c(cc21)CCN3C(=O)Nc1cccnc1 | inactive
57 | CC12CC3CC(C)(C1)CC(N)(C3)C2 | inactive

Experiment: P-glycoprotein substrates identified in KB-3-1 adenocarcinoma cell line, qHTS therapeutic library screen (AID 1346986); further: nearly all actives have a fitted effect of over 60% in size
Conditions: KB-3-1 parental cells viability, CellTiter-Glo, 72 h; series mostly up to 44.5 µM
Procedure, shortened: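 Resistance attributable to P-gp was assessed by comparing AC50 in KB-8-5-11 with parental KB-3-1 and by tariquidar reversal. Cells were exposed 72 h and viability read by CellTiter-Glo.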

Row | Structure (SMILES) | outcome
58 | NCCc1cnc[nH]1 | inactive
59 | CC(C)(Oc1ccc(C2CC2(Cl)Cl)cc1)C(=O)O (stereo not drawn) | inactive [at 93.4 µM]
60 | O=C1N(c2ccccc2)c2ccccc2C1(Cc1ccncc1)Cc1ccncc1 | inactive
61 | O=C(c1ccc(OCCN2CCCCC2)cc1)c1c(-c2ccc(O)cc2)sc2cc(O)ccc12 | inactive
62 | Nc1ccn([C@H]2CC[C@@H](CO)O2)c(=O)n1 | inactive
63 | O=c1c(-c2ccc(O)cc2)coc2cc(O)cc(O)c12 | inactive

Experiment: P-glycoprotein substrates identified in KB-8-5-11 adenocarcinoma cell line, qHTS therapeutic library screen (AID 1346987); further: nearly all actives have a fitted effect of over 65% in size; further: potency means the concentration at half of the fitted maximal effect
Conditions: KB-8-5-11 (P-gp overexpressing) viability, CellTiter-Glo, 72 h; series mostly up to 44.5 µM
Procedure, shortened: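 KB-8-5-11, a colchicine-selected P-gp-overexpressing KB-3-1 subline, was grown without colchicine for the assay. Cells were seeded at 500 cells/well, dosed in concentration-response and incubated 72 h at 37 degree C, 5% CO2. Viability was read by CellTiter-Glo luminescence.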

Row | Structure (SMILES) | Potency
64 | COc1cc2nc(N3CCN(C(=O)C4COc5ccccc5O4)CC3)nc(N)c2cc1OC (stereo not drawn) | inactive
65 | NCCc1cnc[nH]1 | inactive
66 | CC(C)(Oc1ccc(C2CC2(Cl)Cl)cc1)C(=O)O (stereo not drawn) | inactive
67 | CCC1(C)CC(=O)NC1=O (stereo not drawn) | inactive
68 | NC(=O)OCC(COC(N)=O)c1ccccc1 | inactive
69 | O=C1N(c2ccccc2)c2ccccc2C1(Cc1ccncc1)Cc1ccncc1 | inactive
70 | NC(=O)NO | inactive and 1.66 µM (active)
71 | CCN1CCCC1CNC(=O)c1cc(S(=O)(=O)CC)c(N)cc1OC (stereo not drawn) | inactive
72 | COc1ccc2c(c1)c(CC(=O)O)c(C)n2C(=O)c1ccc(Cl)cc1 | inactive
73 | CN(C)c1nc(N(C)C)nc(N(C)C)n1 | inactive
74 | CC(C(=O)O)c1cccc(C(=O)c2ccccc2)c1 (stereo not drawn) | inactive
75 | Clc1ccc2c(c1)C(N1CCNCC1)=Nc1ccccc1O2 | inactive and 20.6 µM (active)
76 | CCOC(=O)C(C)(C)Oc1ccc(Cl)cc1 | inactive
77 | CCc1cccc2c3c([nH]c12)C(CC)(CC(=O)O)OCC3 (stereo not drawn) | inactive
78 | Cn1cnc2c1c(=O)[nH]c(=O)n2C | inactive and 16.6 µM (active)
79 | COc1ccc(CCN(C)CCCC(C#N)(c2ccc(OC)c(OC)c2)C(C)C)cc1OC (stereo not drawn) | 20.6 µM (active)
80 | O=C1c2c(O)ccc(O)c2C(=O)c2c(NCCNCCO)ccc(NCCNCCO)c21 | 5.26 µM (active)
81 | Nc1nc2c(ncn2COC(CO)CO)c(=O)[nH]1 | inactive and 16.6 µM (active)
82 | Nc1ccn([C@H]2CC[C@@H](CO)O2)c(=O)n1 | inactive
83 | CCOC(=O)c1ncn2c1CN(C)C(=O)c1cc(F)ccc1-2 | inactive
84 | Cn1c(=O)c2c(ncn2C)n(C)c1=O | inactive
85 | O=C(c1ccc(F)cc1)C1CCN(CCn2c(=O)[nH]c3ccccc3c2=O)CC1 | inactive
86 | CC[C@@]1(O)C(=O)OCc2c1cc1n(c2=O)Cc2cc3c(CN(C)C)c(O)ccc3nc2-1 | 5.9 µM (active) and 8.2 µM (active)
87 | O=c1c(-c2ccc(O)cc2)coc2cc(O)cc(O)c12 | inactive
88 | Cn1ccc2cc3c(cc21)CCN3C(=O)Nc1cccnc1 | inactive
